Measurements published in PubChem BioAssay AID862 (The Scripps Research Institute Molecular Screening Center, 2007).
Among all 190,000 compounds or so, about 1,700 (0.89%) were called active. What follows is part of a selection rich in actives, with near analogues and random picks from the rest. A number with no mark means an inactive call.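 The calls were made as follows: active = inhibition above the mean inhibition across all screened compounds plus 3 SD (cut at about 44% in these data); inactive = the rest.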

Assay: IL-6 driven STAT3 reporter inhibitors, primary screen, U3A cells, luciferase, luminescence, MLSCN library (AID 862);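 also: 0% = DMSO only wells and 100% = 100 µM nifuroxazide control wells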
Details: IL-6 STAT3-luciferase reporter, at 5.5 µM, stronger effect = higher value, host cell line lacks STAT1

For CN(CCc1ccccn1)C(=O)CCC1CCCN(Cc2ccccc2OC(F)F)C1 (stereo unspecified), which inhibition is on record?
The inhibition was 4.3%.

Which inhibition does the source give for CCc1ccc(CN(C)Cc2nc(Cc3ccccc3)no2)nc1 here?
The inhibition was -2.9%.

Which inhibition does the source give for CCS(=O)(=O)Nc1ccc(C2=NN(C(C)=O)C(c3cccs3)C2)cc1 (stereo unspecified) here?
The inhibition was 6.9%.

For Cc1c(C(=O)O)nnn1-c1nonc1N, which inhibition is on record?
The inhibition was -8.4%.

For CN(C)S(=O)(=O)c1cccc(NC(=S)N/N=C/C(=O)c2ccccc2)c1, which inhibition is on record?
The inhibition was 8%.

Which inhibition does the source give for CCCC(c1nnnn1C(C)(C)C)N1CCN(Cc2ccccc2)CC1 (stereo unspecified) here?
The inhibition was -0.6%.

With O=C(NCCc1ccccc1)c1ccc(OCCOc2ccccc2)cc1 as the compound, how does the inhibition read?
The inhibition was -1.4%.

Which inhibition does the source give for CCNC(=S)NNC(=O)c1ccc2ncccc2c1 here?
The inhibition was 7.8%.

For N#Cc1nc(-c2ccc(OCc3ccccc3)cc2)oc1NCCCN1CCOCC1, which inhibition is on record?
The inhibition was 14.7%.

For c1ccc(-c2noc(-c3cccs3)n2)nc1, which inhibition is on record?
Its inhibition is 43.8% (active).

With O=C1CCCc2c1nc(-c1cccc(Cl)c1)n2O as the compound, how does the inhibition read?
The inhibition was -13.1%.

Which inhibition does the source give for CCCn1nc(C(=O)Nc2ccc3nc(C)sc3c2)c2ccccc2c1=O here?
Its inhibition is 0.8%.

Which inhibition does the source give for c1ccc(-c2cc(N3CCCCC3)c3ccccc3n2)cc1 here?
Its inhibition is 9.3%.

With Cn1c(CCCOc2ccc(Cl)cc2Cl)n[nH]c1=S as the compound, how does the inhibition read?
The inhibition was 9.7%.

For Cc1cc(N/C=C\C(=O)c2ccc(Cl)c(Cl)c2)no1, which inhibition is on record?
The inhibition was -7.8%.

For Cc1ccc(OCCCn2c(=O)oc3ccccc32)cc1, which inhibition is on record?
Its inhibition is 16.3%.

For COc1ccc(-n2ncc3c(N4CCc5ccccc54)ncnc32)cc1, which inhibition is on record?
The inhibition was 2.3%.

Which inhibition does the source give for CN(c1ccc2nc3ccccc3c(=O)n2n1)C1CCCCC1 here?
The inhibition was 105% (active).

For Cc1cccc(C(=O)N2CCCN(C(=O)c3cccc(C)c3)CC2)c1, which inhibition is on record?
Its inhibition is 3.3%.

With COC(=O)Cc1ccc(OCC(=O)Nc2ccc(OC(F)(F)F)cc2)cc1 as the compound, how does the inhibition read?
The inhibition was -10.9%.

Which inhibition does the source give for CCOc1ccc(Nc2nc(Cl)nc(N3CCN(c4ccc(OC)cc4)CC3)n2)cc1 here?
The inhibition was -0.7%.

With Cc1cc(C(=O)Cn2cnc3cc([N+](=O)[O-])ccc3c2=O)c(C)n1CC1CCCO1 (stereo unspecified) as the compound, how does the inhibition read?
Its inhibition is 8.2%.

With Cc1cc(NC(=O)CN2C(=O)NC(C)(CCc3ccccc3)C2=O)no1 (stereo unspecified) as the compound, how does the inhibition read?
The inhibition was -5.6%.

Which inhibition does the source give for O=c1c2c(nc3nc[nH]n13)CCC2 here?
The inhibition was -1.5%.

Which inhibition does the source give for CCCCCC(=O)Nc1ccc2oc(-c3ccncc3)nc2c1 here?
Its inhibition is 21.8%.

For COc1ccc(/C=C/C(=O)c2ccc(NS(=O)(=O)c3ccc(C)cc3)cc2)cc1O, which inhibition is on record?
The inhibition was -5.1%.

Which inhibition does the source give for COc1ccc(-c2csc(NC(=O)CCCc3cccs3)n2)cc1 here?
The inhibition was 23.2%.

With Cc1ccc(CN(C)CC(=O)Nc2cccc([N+](=O)[O-])c2)o1 as the compound, how does the inhibition read?
Its inhibition is 5.5%.

With c1ccc(-n2ncc3c(N4CCCC4)ncnc32)cc1 as the compound, how does the inhibition read?
Its inhibition is 46.7% (active).

Which inhibition does the source give for CC(=O)N1CCc2cc(Br)cc(S(=O)(=O)CCC(=O)Nc3c(C)n(C)n(-c4ccccc4)c3=O)c21 here?
The inhibition was -1.8%.

For Cc1noc(C)c1COc1cccc(C(=O)Nc2cccnc2)c1, which inhibition is on record?
Its inhibition is 14.6%.

With COc1ccc(C(=O)Nc2ccccc2C(=O)N/N=C/c2ccccc2OC)cc1 as the compound, how does the inhibition read?
The inhibition was 1.8%.

With CC1CCCCC1NC(=O)CO/N=C/c1ccc(OC(F)F)cc1 (stereo unspecified) as the compound, how does the inhibition read?
The inhibition was -1.1%.

With c1coc(CNc2ncnc3ccccc23)c1 as the compound, how does the inhibition read?
The inhibition was 61.2% (active).

Which inhibition does the source give for c1ccc(Nc2nc(-c3ccncc3)cs2)nc1 here?
Its inhibition is 9.9%.

Which inhibition does the source give for CCOC(=O)NN1C(=O)c2ccccc2NC1c1cccc(O)c1 (stereo unspecified) here?
Its inhibition is -10%.

For Cn1cc([N+](=O)[O-])c(C(=O)Nc2cnn(Cc3ccc(F)cc3)c2)n1, which inhibition is on record?
The inhibition was 36.8%.

Which inhibition does the source give for Cc1ccc(-n2cc3ccc([N+](=O)[O-])cc3n2)cc1 here?
Its inhibition is 38.8%.

For O=C(OCC(=O)c1cccs1)c1ccc([N+](=O)[O-])o1, which inhibition is on record?
The inhibition was 0.6%.

Which inhibition does the source give for O=C(Nc1ccccc1F)c1ccc(Cn2cc(Br)cn2)cc1 here?
Its inhibition is 14.9%.

Which inhibition does the source give for CC1=CC=CN2C1=NC(=O)CC2(C)C(=O)N(CC(=O)NC1CCCC1)c1ccccc1C (stereo unspecified) here?
The inhibition was 4.4%.

Which inhibition does the source give for Cc1cccc(-n2c(Cc3cc(=O)[nH]c(=O)[nH]3)nnc2SCC(=O)Nc2cccc(C(F)(F)F)c2)c1 here?
The inhibition was 2%.

With CC(C)OCCCNc1ncnc2c1[nH]c1ccc(F)cc12 as the compound, how does the inhibition read?
Its inhibition is 80.4% (active).

For Cc1cc[n+](-c2[nH]c(=O)sc2/C=N/NC(=O)c2ccccc2[O-])cc1C, which inhibition is on record?
Its inhibition is 6.7%.

With CN(c1nc2ccccc2n2c(-c3ccco3)nnc12)S(=O)(=O)c1ccccc1 as the compound, how does the inhibition read?
The inhibition was 4.1%.

Which inhibition does the source give for Fc1ccc2[nH]c3c(N4CCSCC4)ncnc3c2c1 here?
The inhibition was 22.8%.

For Cc1ccc(CC2CC(=O)N(c3nc(C)cc(C)n3)C2=O)cc1 (stereo unspecified), which inhibition is on record?
Its inhibition is -0.9%.

For CCN1/C(=C\c2ccc3ccccc3[n+]2CC)Sc2cc(C)ccc21, which inhibition is on record?
The inhibition was 84.8% (active).

For COC(=O)CCNC(=O)c1ccc2[nH]c(C)c(C)c2c1, which inhibition is on record?
The inhibition was 11%.

For O=C(O)c1ccccc1-c1ccccc1C(=O)NCc1cccnc1, which inhibition is on record?
The inhibition was -4.3%.

Which inhibition does the source give for Cc1ccc(-n2nc3cc(C)c(NC(=O)c4cccnc4)cc3n2)cc1 here?
Its inhibition is 11.8%.

For Cc1csc(NC(=O)Nc2ccccc2[N+](=O)[O-])n1, which inhibition is on record?
Its inhibition is -24.9%.

With Cn1c(-c2ccco2)nc2cc3ccccc3cc21 as the compound, how does the inhibition read?
Its inhibition is 79.1% (active).

Which inhibition does the source give for O=C(c1cc(=O)c2ccccc2o1)N1CCN(c2ccccc2)CC1 here?
The inhibition was 4.4%.

Which inhibition does the source give for CCc1cc2c(N3CCN(c4nnc(CC)s4)CC3)ncnc2s1 here?
Its inhibition is 57.3% (active).

With O=[N+]([O-])c1cc(S(=O)(=O)N2CCCC2)ccc1NN=C1CCCC1 as the compound, how does the inhibition read?
Its inhibition is 8.3%.

For Cc1ccc(F)cc1NC(=O)Cc1nn(C)c(=O)c2ccccc12, which inhibition is on record?
Its inhibition is 56.3% (active).

With Cc1cc(C(=O)NNC(=O)c2cccc(S(=O)(=O)N3CCOCC3)c2)c2ccccc2n1 as the compound, how does the inhibition read?
Its inhibition is 10%.

With O=C(Oc1ccccc1)c1ccc2nccnc2c1 as the compound, how does the inhibition read?
The inhibition was 2.6%.

With c1csc(-c2nc(-c3ccncc3)no2)c1 as the compound, how does the inhibition read?
The inhibition was 16.8%.

Which inhibition does the source give for CCOc1cc(/C=C(/C#N)c2ccc(Cl)cc2)cc(Cl)c1OCC(=O)O here?
Its inhibition is 63.3% (active).

With Cc1ccc(S(=O)(=O)N2CCN(CC(=O)N/N=C/c3cc([N+](=O)[O-])ccc3Cl)CC2)cc1 as the compound, how does the inhibition read?
The inhibition was -9.8%.

For S=c1[nH]nc(Nc2ccccc2)s1, which inhibition is on record?
Its inhibition is 12%.

Which inhibition does the source give for CCN(/N=C/c1ccc(N(C)C)cc1)c1nc2ccccc2[nH]1 here?
Its inhibition is 1.9%.

With CCCOc1ccc(C(=O)NCCc2ccccc2)cc1 as the compound, how does the inhibition read?
The inhibition was 50.3% (active).

For COc1cccc(CNC(=O)CCC2CCCN(Cc3ccc(OC(F)F)cc3)C2)c1 (stereo unspecified), which inhibition is on record?
The inhibition was 13.3%.

For COC(=O)NC1(C(F)(F)F)NC(=O)N(C2CCCCC2)C1=O (stereo unspecified), which inhibition is on record?
Its inhibition is 7.4%.

With COc1ccc(-c2nn(C)c(=O)c3ccccc23)cc1NC(=O)COc1ccccc1 as the compound, how does the inhibition read?
Its inhibition is 38.1%.

Which inhibition does the source give for CCCc1ccc(-c2csc(NC(=O)Cc3cccs3)n2)cc1 here?
The inhibition was 43.7% (active).

Which inhibition does the source give for Cc1ccc(C(=O)Cc2nnc(C)s2)cc1 here?
The inhibition was -4.3%.

Which inhibition does the source give for C=CC[n+]1c(-c2ccc(C)cc2)csc1NNC(=O)Nc1ccccc1 here?
Its inhibition is 46.3% (active).

With CCOc1cc(NC(=O)c2ccccn2)c(OCC)cc1NC(=O)c1ccc(OC)cc1 as the compound, how does the inhibition read?
The inhibition was 13.8%.

For O=C(O)c1cccc(NC(=S)N/N=C/c2c[nH]c3ccccc23)c1, which inhibition is on record?
Its inhibition is 73.2% (active).

With O=C(Nc1nc2ccc([N+](=O)[O-])cc2s1)c1ccc(S(=O)(=O)N2CCCc3ccccc32)cc1 as the compound, how does the inhibition read?
The inhibition was 21.1%.

For Cc1ccc(OCC(=O)Nc2ccc(S(=O)(=O)Nc3ccccn3)cc2)cc1, which inhibition is on record?
Its inhibition is 4.3%.

For CN1CCN(c2ccc(NC(=O)c3ccc4c(c3)OCCO4)cc2Cl)CC1, which inhibition is on record?
The inhibition was -19.1%.

Which inhibition does the source give for CCOc1c(Cl)cc(/C=N/O)cc1OC here?
Its inhibition is 1.3%.

Which inhibition does the source give for O=C(CSc1nc2[nH]ncc2c(=O)n1-c1ccccc1)N1CCCc2ccccc21 here?
The inhibition was -21.2%.

Which inhibition does the source give for O=c1c2ccccc2nc2n1C1(CCCCC1)Cc1ccccc1-2 here?
Its inhibition is -3.8%.

For CN(c1ccccc1)c1nc(N)c([N+](=O)[O-])c(NCc2ccco2)n1, which inhibition is on record?
The inhibition was -0.4%.

For S=c1nc(C23CC4CC(CC(C4)C2)C3)nc2sccn12, which inhibition is on record?
Its inhibition is 10%.

With Cc1cc(C(=O)CSc2nc(N)cc(=O)[nH]2)c(C)n1CCc1ccc(Cl)cc1 as the compound, how does the inhibition read?
Its inhibition is 43.7% (active).

For Cc1ccc(-c2nnc(-c3ccc(NC(=O)c4cccs4)cc3)o2)cc1, which inhibition is on record?
Its inhibition is 11.8%.

With O=C(C/C(=N\NC(=O)c1ccccc1Br)C(F)(F)F)c1cccs1 as the compound, how does the inhibition read?
The inhibition was -8.2%.

For COc1ccc(OCC(=O)Nc2nnc(-c3ccco3)s2)cc1, which inhibition is on record?
The inhibition was -12.3%.

For O=C(NC(Nc1nc2ccc([N+](=O)[O-])cc2s1)(C(F)(F)F)C(F)(F)F)c1ccccc1, which inhibition is on record?
The inhibition was 92.4% (active).

Which inhibition does the source give for O=C(Nc1ccc2c(c1)OCCO2)c1ccncc1 here?
Its inhibition is -8.8%.

For Cc1cc(C)cc(OCC(=O)Nc2ccc(S(=O)(=O)Nc3ccccn3)cc2)c1, which inhibition is on record?
The inhibition was -0.1%.

With CCOCCCNCc1ccc(OCc2ccc(F)cc2)c(OC)c1 as the compound, how does the inhibition read?
The inhibition was 5.2%.

Which inhibition does the source give for CC(C)C[C@@H](N)c1nnc(SCC(=O)c2ccc(Cl)cc2)o1 here?
The inhibition was 53.4% (active).

Which inhibition does the source give for CCN(CCCNC(=O)CSc1cc(=O)n(C)c2cc(Cl)ccc12)Cc1ccccc1 here?
Its inhibition is 5.2%.

For O=C(O)CCc1nc2cc(Cl)ccc2n(Cc2ccccc2)c1=O, which inhibition is on record?
Its inhibition is 2.8%.

Which inhibition does the source give for O=C1NC(Nc2nc3ccccc3s2)(C(F)(F)F)C(=O)N1C1CCCCC1 (stereo unspecified) here?
The inhibition was 48.9% (active).

With COCCn1c(C)cc(C2=NNC(=Nc3ccc(F)cc3)SC2)c1C as the compound, how does the inhibition read?
The inhibition was -33.4%.

Which inhibition does the source give for O=C(/C=C\NCC(=O)c1ccccc1)c1ccccc1 here?
Its inhibition is 22.1%.

Which inhibition does the source give for Cc1ccc2nc(-c3ccc(NC(=O)c4cccnc4)cc3)oc2c1 here?
The inhibition was 67.9% (active).

Which inhibition does the source give for CC(=O)NCCc1nc2cc(NC(=O)c3ccccc3)ccc2n1C here?
The inhibition was 15.8%.

With O=C(COC(=O)c1n[nH]c2ccccc12)NCc1ccccc1 as the compound, how does the inhibition read?
The inhibition was 5.8%.

With Cc1ccc(-c2csc(NC(=O)c3cccs3)n2)cc1 as the compound, how does the inhibition read?
Its inhibition is 12.6%.

For CCN(CC)c1ccc(/C=N/Nc2nc(C)cc(=O)[nH]2)cc1, which inhibition is on record?
The inhibition was 46.4% (active).

Which inhibition does the source give for O=C(CCc1ccccc1)Nc1cccc(-c2nnc(-c3ccco3)o2)c1 here?
The inhibition was 15.5%.
